The text below walks through data of PubChem BioAssay.

The source made the active and inactive calls.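 How the source made its calls: active means normalized viability below 100% at a tested concentration; inactive means the rest.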

One experiment in a line: drug combination growth inhibition, ovarian cancer – cell-based, oncology-focused library, rucaparib conditional, profiling panel (AID 1508598). The settings on record: patient-derived ovarian cancer cells, CellTiter-Glo viability, 144 h; at 0.00122 µM; OCI-P5x cells; with rucaparib 20 µM; active compounds read low; 100% = cells with rucaparib alone.
Take `Cc1ccc(-c2cc(C(F)(F)F)nn2-c2ccc(S(N)(=O)=O)cc2)cc1`: the viability was 91.7% (active).

As to `CN(CCOc1ccc(CC2SC(=O)NC2=O)cc1)c1ccccn1` (configuration not stated), the viability is 104% (inactive).

With `CCCCCCNC(=O)n1cc(F)c(=O)[nH]c1=O`, the viability was 115% (inactive).

On to `O=c1[nH]cc(F)c(=O)[nH]1`, for which the viability was 115% (inactive).

Still in this experiment, the particulars now being: patient-derived ovarian cancer cells, CellTiter-Glo viability, 144 h; at 0.00122 µM; OCI-P5x cells; without rucaparib; active compounds read low.
In the case of `Cc1ccc(-c2cc(C(F)(F)F)nn2-c2ccc(S(N)(=O)=O)cc2)cc1`, the viability is 91.9% (active).

Consider `CN(CCOc1ccc(CC2SC(=O)NC2=O)cc1)c1ccccn1` (configuration not stated), for which the viability was 108% (inactive).

As to `CCCCCCNC(=O)n1cc(F)c(=O)[nH]c1=O`, the viability is 115% (inactive).

As for `O=c1[nH]cc(F)c(=O)[nH]1`, the viability is 115% (inactive).

The experiment is the same for the next values; noted with them: patient-derived ovarian cancer cells, CellTiter-Glo viability, 144 h; at 0.00488 µM; OCI-C5x cells; with rucaparib 10 µM; active compounds read low; 100% = cells with rucaparib alone.
Regarding `Cc1ccc(-c2cc(C(F)(F)F)nn2-c2ccc(S(N)(=O)=O)cc2)cc1`, the viability was 118% (inactive).

`CN(CCOc1ccc(CC2SC(=O)NC2=O)cc1)c1ccccn1` (configuration not stated): the viability was 123% (inactive).

Consider `CCCCCCNC(=O)n1cc(F)c(=O)[nH]c1=O`, for which the viability is 115% (inactive).

With `O=c1[nH]cc(F)c(=O)[nH]1`, the viability is 115% (inactive).
